Assay outcomes (PubChem BioAssay)
Sampled rows, rich in hits. Any-hit rate of the full collection: about 10%.
FLuc inh-1 – Photinus pyralis luciferase inhibition | P08659 | Potency, µM (doses to about 115 µM), usual class: inhibitors | 76,000 compounds, 2.5% hits | purified P. pyralis luciferase, luminescence, biochemical; also: % is scaled to controls: 0 for no effect and ±100 for the full control effect; nearly all actives have a fitted effect of over 65% in size
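Purified P. pyralis luciferase (10nM final) in 50mM Tris acetate pH 7.5, 10mM Mg acetate, 0.01% Tween-20, 0.05% BSA with 10uM D-luciferin and 10uM ATP. Compounds titrated qHTS. Luminescence imaged on CCD.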
HEK cytotox – kills HEK 293 cells; HEK 293 viability, ATP luminescence (CellTiter-Glo), 48-72 h; Potency, µM (series often up to 115 µM), for the others: at the top dose activity change, negative = cytotoxicity, most hits filed as inhibitors; 94,000 compounds, 6.6% hits; also: % is scaled to controls: 0 for no effect and ±100 for the full control effect; nearly all actives have a fitted effect of over 60% in size
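Viability of HEK 293 cells, plated at 250 cells/well, was judged by cellular ATP after compound treatment for 48 or 72 hr. Luminescence was imaged 10 min after CellTiter-Glo addition at room temperature.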
GPT2 inh – inhibitors of human GPT2 alanine aminotransferase. Q8TD30. Recombinant GPT2, coupled pyruvate oxidase/HRP Amplex Red fluorescence. Potency, µM (doses to about 57.7 µM), inactives show top-dose activity change, negative = inhibition, usual class: inhibitors. 100,000 compounds, 0.25% hits; also: % is scaled to controls: 0 for no effect and ±100 for the full control effect; nearly all actives have a fitted effect of over 60% in size
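Recombinant GPT2 (10ng/uL) with 250uM a-KG and 2mM L-alanine, 30 min at room temperature, in HEPES pH 7.5 buffer. Pyruvate detected by pyruvate oxidase/HRP/Amplex Red fluorescence after 30 min in the dark; AOA (50uM) as positive control.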
NPR1 antag – human Npr1 receptor antagonism; 76,000 compounds, 1.6% hits; Potency, µM (titrated, usually from 46.3 µM), without a hit: top-dose activity change, negative = inhibition, usual class: inhibitors; P16066; HEK293 hNpr1 GloSensor cGMP, ANP-stimulated luminescence; calls by dose curve; also: % is scaled to controls: 0 for no effect and ±100 for the full control effect; nearly all actives have a fitted effect of over 60% in size
Target sequence (P16066 whole entry, looked up): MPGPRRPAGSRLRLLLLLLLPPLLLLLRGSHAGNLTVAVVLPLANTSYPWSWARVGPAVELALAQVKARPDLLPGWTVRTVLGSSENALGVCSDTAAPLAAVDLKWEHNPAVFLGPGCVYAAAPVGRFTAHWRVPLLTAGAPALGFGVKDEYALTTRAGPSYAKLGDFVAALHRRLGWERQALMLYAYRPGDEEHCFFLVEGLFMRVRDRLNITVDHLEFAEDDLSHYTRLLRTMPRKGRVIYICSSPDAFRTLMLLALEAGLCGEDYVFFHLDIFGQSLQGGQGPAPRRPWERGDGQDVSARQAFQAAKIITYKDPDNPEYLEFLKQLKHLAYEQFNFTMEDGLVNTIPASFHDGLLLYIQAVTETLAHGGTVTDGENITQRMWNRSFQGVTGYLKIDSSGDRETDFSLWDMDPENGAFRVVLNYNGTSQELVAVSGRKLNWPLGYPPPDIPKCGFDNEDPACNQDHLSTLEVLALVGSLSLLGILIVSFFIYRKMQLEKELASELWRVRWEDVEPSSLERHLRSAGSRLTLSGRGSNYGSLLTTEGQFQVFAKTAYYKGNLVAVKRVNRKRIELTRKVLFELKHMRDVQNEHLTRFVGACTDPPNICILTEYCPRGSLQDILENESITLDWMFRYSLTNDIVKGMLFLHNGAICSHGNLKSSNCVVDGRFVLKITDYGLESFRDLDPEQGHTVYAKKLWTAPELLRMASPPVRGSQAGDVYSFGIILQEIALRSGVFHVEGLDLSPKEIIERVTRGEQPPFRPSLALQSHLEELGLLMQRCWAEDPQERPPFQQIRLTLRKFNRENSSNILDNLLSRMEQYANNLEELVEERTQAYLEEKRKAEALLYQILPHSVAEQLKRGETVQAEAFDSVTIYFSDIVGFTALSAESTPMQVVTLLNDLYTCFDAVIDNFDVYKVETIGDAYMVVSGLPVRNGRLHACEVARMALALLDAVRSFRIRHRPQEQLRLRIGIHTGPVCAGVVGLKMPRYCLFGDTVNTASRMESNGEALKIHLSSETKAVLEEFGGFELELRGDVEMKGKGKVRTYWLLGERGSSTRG
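Compound pre-incubated 30 min at room temperature on GloSensor-loaded HEK293 cells stably carrying hNpr1 and the pGS-40F cGMP biosensor. Stimulation uses hNppA at 0.1 nM final; luminescence is taken at baseline and 20 min post-agonist.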
3T3 cytotox – cytotoxic compounds in NIH 3T3 cells; NIH 3T3 viability, CellTiter-Glo ATP luminescence, 48-72 h; Potency, µM (series often up to 96.7 µM), for the others: at the highest dose activity change, negative = cytotoxicity, hits mostly inhibitors; 94,000 compounds, 4.3% hits; AID 1345082; also: % is scaled to controls: 0 for no effect and ±100 for the full control effect; nearly all actives have a fitted effect of over 55% in size
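First NIH 3T3 cells are plated at 400 cells/well; next compound is pinned in; then plates incubate 48 or 72 hr at 37 °C; finally CellTiter-Glo is added and luminescence read after 10 min.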
FLuc SDR no ATP – stabilizes firefly luciferase without ATP | shares compounds with FLuc inh-1 | Purified FLuc-C-HiBiT, Nano-Glo HiBiT luminescence, no ATP | Potency, µM (titrated, usually from 32.7 µM), without a hit: at the top dose activation (signal gain), most hits filed as activators | 1,300 compounds, 7.8% hits | AID 1963318; also: nearly all actives have a fitted effect of over 55% in size
FLuc SDR ATP – firefly luciferase binding stabilization, ATP added. shares compounds with FLuc inh-1. 1,300 compounds, 8.7% hits. purified FLuc-C-HiBiT + ATP, HiBiT complementation luminescence. Potency, µM (titrated, usually from 32.7 µM), for the others: at the highest dose activation (gain of signal), usual class: activators;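 also: signal reports ligand binding via conformational change of the enzyme rather than luciferase catalysis; % of control where 0% means no effect; nearly all actives have a fitted effect of over 55% in size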
FLuc inh-2 – firefly luciferase enzyme inhibition. 1,300 compounds, 42% hits. shares compounds with FLuc inh-1. Potency, µM (doses to about 32.7 µM), for the others: top-dose activity change, negative = inhibition, usual class: inhibitors. purified FLuc-C-HiBiT enzyme, luciferin luminescence. AID 1963320; also: % is scaled to controls: 0 for no effect and ±100 for the full control effect; nearly all actives have a fitted effect of over 70% in size
* marks the source's active call; other numbers are inactive results; i = inactive; u = inconclusive; x = not tested or not shown; [ ] = remark or other dose. Unless noted, calls follow the shape of the dose curve; as a rule, active = well fitted curve in the direction sought with a large enough effect; inconclusive = small, poorly fitted or top-dose-only effect, or another doubt; inactive = no such curve, though single readings can be large; an effect the other way counts as inactive or inconclusive. Potency is read from the fitted curve at half-maximal effect.

SMILES	FLuc inh-1	HEK cytotox	GPT2 inh	NPR1 antag	3T3 cytotox	FLuc SDR no ATP	FLuc SDR ATP	FLuc inh-2
COCCN1CCCC1c1nc(C2CN(C(=O)NCc3ccco3)C2)no1 (configuration not stated)	i	u	4.0%	3.1%	-3.2%	x	x	x
COc1ccccc1-c1ccc(C(=O)N2CCC(C(=O)NC(C)C)CC2)cc1	x	u	-7.9%	x	u	x	x	x
COc1ccc(CC2(CO)CCN(c3nccc(N)n3)CC2)cc1	i	u	-3.3%	3.3%	-34.1%	x	x	x
COc1ccc(CNC(=O)c2noc(-c3ccc(C)cc3)n2)cc1	i	-19.7%	i	0.9%	-8.5%	x	x	x
O=C1c2cnc(-c3cc4ccccc4o3)nc2OCCN1Cc1ccccc1	0.1µM*	u	-3.2%[88.5 µM]	8.91µM*	u	u	u	1.61µM*
CN(C)CCNC(=O)C[C@@H]1CCNC[C@@H]1Cc1cc(CN(C)Cc2ccccc2)on1	i	-2.6%[172 µM]	3.4%[88.5 µM]	-0.3%[70.6 µM]	-3.4%[174 µM]	x	x	x
Cc1ccc(C(=O)N2CCC3(CCCN(Cc4cccc(F)c4F)C3)C2)s1 (configuration not stated)	i	u	-1.3%	-12.9%	u	x	x	x
Clc1cccc(-c2nc(-c3ccccn3)no2)c1	x	x	x	x	x	3.94µM*	u	0.989µM*
Cc1ccc(-c2nc(-c3ccccn3)no2)cc1Cl	x	x	x	x	x	4.42µM*	u	0.624µM*
O=C(NCCCc1nc2ccccc2[nH]1)C1CC(=O)N(c2n[nH]c3ccccc23)C1 (configuration not stated)	i	-3.3%	-3.7%	-3.5%	-16.4%	x	x	x
CN(C)c1ccc(C(=O)N[C@H]2C[C@@H](c3nc(-c4ccc5ccccc5c4)no3)N(C)C2)cc1	i	u	-7.2%	-10.6%	u	x	x	x
O=C(Nc1cnc(-c2ccccc2)nc1)C1CCCC1	1µM*	u	i	10µM*	-22.0%	u	u	2.48µM*
CN(C)C[C@@H]1CN(Cc2cccnc2)C[C@H]1NC(=O)c1ccc2c(c1)OCO2	i	-11.1%	i	0.5%	-11.3%	x	x	x
CC1CCN(C(=O)c2cc3c(s2)CCC(C(=O)O)C3)CC1 (configuration not stated)	12.6µM*	-9.0%	-7.4%	0.2%	-29.7%	10.1%	18.6%	u
COc1ccc(C(=O)NCCn2ccn3nc(-c4ccc(C)cc4C)cc3c2=O)cc1F	1.26µM*	u	i	u	u	31.8%	u	3.51µM*
COc1ccc(NC(=O)c2cc3ccccc3o2)c(OC)c1	x	x	x	x	x	19.5%	14.2%	u
CC(C)c1ccc(NC(=O)O[C@@H]2CO[C@H]3[C@@H]2OC[C@@H]3NS(=O)(=O)c2cccs2)cc1	11.2µM*	u	1.5%	0.0%	u	16.0%	10.3%	u
COc1cccc(CN2Cc3nc(N4CCN(C)CC4)ccc3OCC2=O)c1	i	u	i	0.5%[70.6 µM]	-7.0%[138 µM]	x	x	x
Cc1ccc(CN[C@@H]2CO[C@H](CNC(=O)Nc3ccccc3)[C@H]2O)cc1	i	-7.2%[172 µM]	i	-11.4%[70.6 µM]	-0.4%[138 µM]	x	x	x
COc1ccc(-c2cc(N3CCCC(NC(=O)c4cccc(OC)c4OC)C3)n[nH]2)cc1 (configuration not stated)	u	u	u	-10.6%	u	x	x	x
O=C(Nc1cccc(-c2ccc(N3CCOCC3)nn2)c1)Nc1cccc(C(F)(F)F)c1	1.78µM*	28.2µM*	u	11.2µM*	u	u	18.2%	4.95µM*
COCc1ccc2c(c1)c(OC(C)(C)C(=O)Nc1ccccn1)nn2Cc1cccc(OC)c1	i	u	-11.3%	2.8%	u	x	x	x
COc1ccc(-c2ncc3c(n2)OCCN(Cc2ccccc2)C3=O)cc1	2.51µM*	u	-3.3%[88.5 µM]	28.2µM*	u	19.0%[49.3 µM]	15.0%[49.3 µM]	u
CCN(CC)S(=O)(=O)c1ccc2nc(NC(=O)c3cccnc3)sc2c1	x	x	x	x	x	16.0%	11.1%	u
COc1cccc(-c2ncc3c(n2)OCCN(Cc2ccccc2)C3=O)c1	2.82µM*	u	2.6%[88.5 µM]	u	u	23.6%[49.3 µM]	u	u
SMILES	FLuc inh-1	HEK cytotox	GPT2 inh	NPR1 antag	3T3 cytotox	FLuc SDR no ATP	FLuc SDR ATP	FLuc inh-2
O=C(NC1CC1)C1CCCN1Cc1ccc(-c2cncnc2)cc1 (configuration not stated)	x	i	i	x	-0.4%	x	x	x
CC(=O)N1CCC(c2nn(-c3ccc(F)cc3)c(=O)[nH]2)CC1	i	-22.1%[172 µM]	-7.6%[88.5 µM]	23.2%[70.6 µM]	-20.5%[138 µM]	x	x	x
CN1CCN(c2ccc(-c3cc4c(ccn4C)c(C(=O)NCCN4CCNC4=O)n3)cc2)CC1	4.47µM*	u	0.6%	5.8%	u	24.7%	16.0%	u
COc1ccc2c(C)c(-c3nc(C4CCOC4)no3)oc2c1 (configuration not stated)	12.6µM*	u	1.8%	3.8%	u	13.9%	13.0%	-18.1%
CCCCNc1nc(N)c2[nH]c(=O)n(Cc3ccc(OCCN(C)C)nc3)c2n1	x	x	u	x	x	11.3%	8.1%	-4.8%
Cc1cccc(C(=O)Nc2nc3c(s2)CCCC3)c1	x	x	x	x	x	u	u	2.48µM*
CCCn1c(C)cnc1CC1CCN(C(=O)C2(c3ccc(OC)cc3)CC2)C1 (configuration not stated)	6.31µM*	28.2µM*	-21.4%	-21.1%	-25.5%	11.6%	17.0%	-13.8%
CN(CC[C@H]1CN(C(=O)Cc2cccs2)CC[C@H]1CC(=O)O)c1ccccc1	i	i	-8.6%[88.5 µM]	6.6%[70.6 µM]	-11.8%[174 µM]	x	x	x
Oc1cc(-c2nc3ccccc3s2)cc2c1OCCN(Cc1cccn1-c1ccccn1)C2	x	x	x	x	x	14.0%	11.2%	-18.5%
CC(=O)Nc1cccc(C(=O)NCCn2ccn3nc(-c4ccc(C)cc4C)cc3c2=O)c1	5.01µM*	39.8µM*	i	-18.5%	u	31.2%	u	9.89µM*
COc1ccccc1C(=O)N1CCN(C(=O)c2nnn3c2COC(c2ccc(Cl)cc2)C3)CC1 (configuration not stated)	i	u	i	-27.1%	u	x	x	x
CCCCN(C)S(=O)(=O)c1ccc(C(=O)Nc2ccc(-c3nc4ccc(C)cc4s3)cc2)cc1	x	x	x	x	x	16.1%	12.0%	-15.0%
O=C(Nc1ccc(F)cc1)c1ccc2nc(-c3cccnc3Cl)oc2c1	x	u	-7.3%[88.5 µM]	x	u	x	x	x
CN(Cc1cccn1C)C(=O)NC1CCCC1	i	u	i	2.3%[70.6 µM]	u	x	x	x
CC(C)S(=O)(=O)c1ncc(CN(CCO)Cc2ccccc2)n1CCc1ccccc1	i	u	-1.0%	1.1%	-6.6%	x	x	x
